# From PubChem BioAssay (NCI)
# Compounds without any hit were thinned out: in the full panel of roughly 83,000, 20% have a hit.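 For each line, cells grew in 96-well plates with the test compound present at a single concentration for 48 hours.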 Values without a mark were called inactive. Activity calls are given as the source filed them. The calls were made as follows: active = growth percent below 10; inactive = the rest.
# Legend:
# Experiment in all cases: NCI-60 one-dose screen, 48 h (100 = growth as untreated, 0 = no growth, -100 = all killed)
# Conditions in all cases: 10 µM unless noted
# [1] = tested on: HCT-15 colon
# [2] = tested on: HT29 colon
# [3] = tested on: SNB-75 CNS
# [4] = tested on: SNB-19 CNS
# [5] = tested on: U251 CNS
# [6] = tested on: PC-3 prostate
# [7] = tested on: SK-MEL-5 melanoma
# [8] = tested on: UACC-62 melanoma
# [9] = tested on: LOX IMVI melanoma
# [10] = tested on: SK-MEL-28 melanoma
# [11] = tested on: SK-MEL-2 melanoma
# [12] = tested on: EKVX NSCLC
# [13] = tested on: SN12C renal
# [14] = tested on: UO-31 renal
# [15] = tested on: TK-10 renal
# [16] = tested on: ACHN renal
# [17] = tested on: CAKI-1 renal
# [18] = tested on: A498 renal
# [19] = tested on: CCRF-CEM leukemia
# [20] = tested on: MOLT-4 leukemia
SMILES,growth [1],growth [2],growth [3],growth [4],growth [5],growth [6],growth [7],growth [8],growth [9],growth [10],growth [11],growth [12],growth [13],growth [14],growth [15],growth [16],growth [17],growth [18],growth [19],growth [20]
CC(=O)c1sc(-c2ccc(F)cc2)cc1O,97.7%,105%,89%,103%,100%,93.9%,100%,100%,97.4%,110%,107%,99.7%,109%,88.5%,95.1%,106%,93.3%,102%,97.6%,93.4%
COc1cc2c(c(OC)c1OC)CCC(c1cccc(C(=O)Nc3ccc(Br)cc3)c1)O2 (stereo not given),61%,65.7%,61.8%,65.8%,75.5%,39.4%,55%,53%,65.2%,76.9%,46.4%,60.5%,47.1%,39.7%,77.4%,67.9%,73.6%,-3.18% (active),53.3%,25.1%
Oc1ccc(-c2nc3ccc4[nH]ncc4c3c3c2CCCC3)c(F)c1,15.8%,42.5%,17%,60.5%,38.3%,33.8%,3.31% (active),11.7%,27.8%,17.5%,-13.3% (active),38.3%,44.8%,17.5%,29.2%,11.9%,13%,30.1%,12%,2.01% (active)
COc1ccccc1/C=C/C(=O)Nc1ccc(F)cc1,98.4%,89.1%,77.9%,99.8%,108%,95.7%,95.1%,89.8%,100%,108%,99.1%,73.2%,111%,87.6%,128%,101%,90.7%,102%,97.6%,88.1%
Cc1cccc(NC(=O)N/C(N)=N/c2nc3ccccc3s2)c1,23%,11.3%,4.63% (active),42.3%,28.9%,34.2%,23.7%,33.5%,34.4%,63%,33%,49.6%,43.9%,38.6%,59%,38.7%,25%,-3.86% (active),21.4%,35.7%
C/C(=N\Nc1ccccc1)c1ccc(NC2=CC(=O)c3ccccc3C2=O)cc1,31.9%,75.3%,51.1%,85.7%,45.8%,40.1%,-10.5% (active),-7.92% (active),21.4%,65.9%,55.6%,74%,63.5%,38.8%,81.5%,48.2%,43.8%,110%,62.7%,63%
CC1(C)CC[C@]23CC[C@]4(C)[C@H](CC[C@@H]5[C@@]6(C)C/C(=C/O)C(=O)C(C)(C)[C@@H]6CC[C@]54C)[C@H]2[C@H]1OC3,110%,100%,104%,98%,105%,86.1%,101%,93%,90.8%,107%,108%,98.4%,99.2%,85%,113%,110%,91.1%,105%,99.5%,97.7%
COC(=O)c1ccc2c(c1)c1c(C)c3cnccc3c(C)c1n2C,-8.77% (active),-10.9% (active),8.05% (active),-1.59% (active),-16.5% (active),5.43% (active),-91.3% (active),-82.3% (active),-55% (active),-54.5% (active),-56.2% (active),-7.49% (active),-3.93% (active),-45.7% (active),-15.5% (active),-27.7% (active),-10.2% (active),-84.3% (active),6.83% (active),2.75% (active)
C#CCOc1cccc(Nc2ncnc3cc(NC(=O)CCl)ccc23)c1,-53.5% (active),-78.9% (active),-49.9% (active),-88% (active),-78.9% (active),-83.8% (active),-93.8% (active),-73.9% (active),-67.3% (active),-30.6% (active),-55.3% (active),-49.1% (active),-83.5% (active),-88.7% (active),-85% (active),-84.1% (active),-57.7% (active),-25.6% (active),-46.9% (active),-35.4% (active)
Cn1c2ccccc2c2c3c(c4c5cc(Br)ccc5n(C)c4c21)C(=O)N(O)C3=O,21%,52.6%,38.9%,16%,3.06% (active),47%,-35.4% (active),-4.53% (active),-77.9% (active),54.3%,56.3%,88.5%,-53.2% (active),2.59% (active),90.3%,-23% (active),-22.4% (active),103%,-22.2% (active),-21.4% (active)
Clc1ccc(-c2cc(-c3ccccc3)nc(N3CCN(CCCNc4ccnc5cc(Cl)ccc45)CC3)n2)cc1,-25.5% (active),-1.6% (active),-23.9% (active),49%,-52.9% (active),43.1%,33.2%,51%,-95.5% (active),-37.5% (active),12.4%,80.1%,-90.2% (active),-52% (active),40.5%,3.37% (active),-31.5% (active),69.5%,2.6% (active),2.31% (active)
COC12C=C/C(=C(/C(=O)OCc3cncnc3)C(=O)CCCCCCCCC3(OC)C=C/C(=C(/C(=O)OCc4cncnc4)C(=O)CCCCCCCC1)O3)O2,-49.1% (active),1.94% (active),22.4%,10.9%,-36.5% (active),-55.1% (active),-79.9% (active),-56.9% (active),-61.8% (active),-45% (active),-13.1% (active),-20.5% (active),-34.7% (active),-73.6% (active),-23.6% (active),-93.7% (active),-43.5% (active),-94.1% (active),-18.2% (active),-13.4% (active)
O=S(=O)(N=C1C(Cl)=C(Cl)C(=NS(=O)(=O)c2ccccc2)C(Cl)=C1Cl)c1ccccc1,7.28% (active),14%,132%,95.9%,59.8%,121%,87%,67.1%,54.6%,89.5%,14%,107%,87.6%,89.5%,95.3%,-22.5% (active),5% (active),96.8%,73.6%,55%
CCCN(CCSSCCNc1nc(N(C)O)nc(N(C)O)n1)c1nc(N(C)O)nc(N(C)O)n1,69.3%,78.4%,73.8%,44.7%,32.8%,67.9%,80.9%,81.3%,70.7%,67.1%,69.8%,54.3%,69.7%,52.3%,71%,45.3%,31.9%,64.4%,9.07% (active),47.3%
O=C(Nc1ccc(Oc2cccc(Cl)c2)c(Cl)c1)c1cccnn1,56.7%,89.9%,77.7%,89.5%,76.7%,57.2%,83.8%,74.7%,88.5%,99.4%,102%,87.3%,83.2%,64.9%,75%,97.9%,80.8%,87.4%,84%,80.1%
